Tau fibril FP – qHTS for Inhibitors of Tau Fibril Formation, Fluorescence Polarization; Microtubule-associated protein tau (Homo sapiens), P10636; Potency, µM (top dose mostly 57.7 µM), for inactives: top-dose activity, negative = inhibition, actives largely listed as inhibitors; actives 0.39% (n = 280,000); K18 P301L tau heparin fibrillization, Alexa594 FP, 6 h; note: potency is the fitted concentration of half-maximal effect; nearly all actives have a fitted effect of over 55% in size
Target sequence (P10636 561-689 P618L limits assumed): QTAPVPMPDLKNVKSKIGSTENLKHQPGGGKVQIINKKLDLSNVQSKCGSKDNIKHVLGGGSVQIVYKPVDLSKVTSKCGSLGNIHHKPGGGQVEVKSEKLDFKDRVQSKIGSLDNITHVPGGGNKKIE
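FP of Alexa 594-tau after heparin (20 uM) induction. Substrate: human K18 P301L, 15 uM unlabeled, 0.24 uM labeled. Buffer 100 mM sodium acetate pH 7. 6 hr, 37 C.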
Sfp inh – qHTS Assay for Inhibitors of Bacillus subtilis Sfp phosphopantetheinyl transferase (PPTase). 4'-phosphopantetheinyl transferase ffp (Bacillus subtilis), Q9F4F7. Biochemical Sfp PPTase activity, qHTS. Potency, µM, inactives show largest response in the series, negative = inhibition, most hits filed as inhibitors. actives 3.5% (n = 310,000);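 note: the enzyme is Sfp with the accession as filed and its product quenches rhodamine fluorescence; potency is the fitted concentration of half-maximal effect; 0% = enzyme reaction without inhibitor and -100% = no enzyme wells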
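Reaction rates are the 30-min fluorescence difference (ex 525, em 598 nm) in wells containing 15 nM Sfp, 5 uM rhodamine-CoA and 12.5 uM BHQ-2-YbbR at pH 7.6 with 10 mM MgCl2.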
Coupling enz – qHTS Assay for Inhibitors of Fructose-1,6-bisphosphate Aldolase from Giardia Lamblia: Coupling assay counterscreen; coupling enzyme system counterscreen, AmpLite Red fluorescence; activity change, negative = inhibition, % at 58.2 µM, hits read low; actives 0.67% (n = 290,000); AID 2472, 2010; in the data active = activity change below about -30%
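Counterscreen of the coupled detection system alone, without aldolase: glyceraldehyde-3-phosphate coupling enzymes plus AmpLite Red readout. Compounds at 57.5 uM final, 10 min RT preincubation, 20 min RT reaction, fluorescence 525/598 nm.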
G9a block – qHTS Assay for Inhibitors of Histone Lysine Methyltransferase G9a | Potency, µM (highest dose often 102 µM), without a hit: at the top dose activity, negative = inhibition, actives largely listed as inhibitors | AID 504332, 2011 | actives 8.8% (n = 350,000) | G9a H3K9 monomethylation, AlphaScreen, 2 h; note: potency is the fitted concentration of half-maximal effect; nearly all actives have a fitted effect of over 75% in size
Target sequence (Q96KQ7 913-1193 limits assumed): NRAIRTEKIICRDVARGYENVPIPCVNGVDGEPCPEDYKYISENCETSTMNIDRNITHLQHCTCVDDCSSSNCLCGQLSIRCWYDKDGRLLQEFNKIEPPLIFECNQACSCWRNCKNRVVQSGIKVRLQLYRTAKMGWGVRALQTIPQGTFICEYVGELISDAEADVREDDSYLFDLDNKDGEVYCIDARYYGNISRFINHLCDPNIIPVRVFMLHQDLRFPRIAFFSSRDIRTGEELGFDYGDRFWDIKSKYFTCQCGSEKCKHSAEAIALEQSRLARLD
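G9a (20 nM) was preincubated 15 min with compound, then reacted 2 h at room temperature with 500 nM biotin-H3K9 peptide and 20 µM SAM. Monomethyl-H3K9 detected by AlphaScreen using anti-H3K9me1 antibody.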
Tau fibril ThT – qHTS for Inhibitors of Tau Fibril Formation, Thioflavin T Binding; actives 2.1% (n = 270,000); Potency, µM (doses to about 57.4 µM), inactives show at the top dose activity, negative = inhibition, most hits filed as inhibitors; Microtubule-associated protein tau (Homo sapiens), P10636; recombinant tau K18 P301L, heparin-induced fibrillization, ThT fluorescence; note: potency is the fitted concentration of half-maximal effect; nearly all actives have a fitted effect of over 55% in size
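K18 P301L tau (15 uM + 0.24 uM Alexa 594-tagged), heparin 20 uM, NaOAc pH 7, 6 h 37 C; ThT 30 uM, 1 h RT, ex 450/em 510 nm.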
Tau fluor counter – Counterscreen qHTS for Inhibitors of Tau Fibril Formation, Fluorescence Polarization | tau K18 P301L Alexa594 fluorescence, heparin fibrillization | Potency, µM (series often up to 57.7 µM), for inactives: at the highest dose activity change, negative = decrease | actives 0.93% (n = 280,000) | AID 1463, 2008; note: potency is the fitted concentration of half-maximal effect; nearly all actives have a fitted effect of over 55% in size
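Human tau K18 P301L (15 uM unlabeled, 0.24 uM Alexa 594-labeled) in 100 mM sodium acetate pH 7 with 20 uM heparin, 6 hr at 37 C. ThT 30 uM added, 1 hr ambient; Alexa 594 FP and total fluorescence read at 555/632 nm.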
Active calls of the source: *; u = inconclusive; x = no result shown; [ ] = remark or other dose. Compounds with a hit are over-represented: about 11% of the library has one in this group of screens. Unless noted, calls come from the whole dose curve; as a rule, active = well fitted curve in the direction sought with a large enough effect; inconclusive = small, poorly fitted or top-dose-only effect, or another doubt; inactive = no such curve, though single readings can be large; an effect the other way counts as inactive or inconclusive. Unless noted, % is set by controls: 0 for no effect and ±100 for the full control effect.

SMILES	Tau fibril FP	Sfp inh	Coupling enz	G9a block	Tau fibril ThT	Tau fluor counter
Cc1ccc(C(=O)OC(C)CN2CCN(C)CC2)cc1 (stereo not given)	4%	-8%	0	x	x	-3%
COc1ccc(OC)c(C2OCCC=CC2C)c1 (stereo not given)	-5%[11.6 µM]	11%	3	x	-3%[11.5 µM]	-2%[11.6 µM]
Cc1ccc(S(=O)(=O)n2cnc3cc([N+](=O)[O-])ccc32)cc1C	6%	4%	-1	-2%[12.7 µM]	-2%	3%
COc1ccc(OC)c(C(=O)NC(CC(N)=O)c2ccc(NCCN3CCCCC3)c([N+](=O)[O-])c2)c1 (stereo not given)	x	15%	2	u	x	x
COc1cccc(NC(=O)CN(C)C(=O)c2ccc3[nH]c4c(c3c2)CC(C)CC4)c1 (stereo not given)	x	x	x	35µM*	x	x
N#CC1=C(N)N(c2ccc(Br)cc2)C2=C(C(=O)CCC2)C1c1cccnc1 (stereo not given)	0%	5.6µM*	-44*	11µM*	-9%	-10%
COc1ccc(-c2n[nH]c(=S)n2Cc2ccccc2)cc1	x	-18%	4	x	x	x
Cc1ccc(C(=O)c2c3ccc([N+](=O)[O-])cc3[n+]([O-])n2CCC(N)=O)cc1	x	11%	-4	50µM*	x	x
CCCC(C)c1nnc(NC(=O)CS(=O)(=O)Cc2ccccc2)s1 (stereo not given)	2%	-29%	x	8.9µM*	u	-20%
CCn1ccc2c(OCC(=O)Nc3ccc(C(C)=O)cc3)cccc2c1=O	u	x	x	-2%[59 µM]	-8%	-6%
CC1Cc2cc(/C(O)=C3/C(=O)C(=O)N(CCN4CCOCC4)C3c3ccc([N+](=O)[O-])cc3)ccc2O1 (stereo not given)	x	-8%	3	79µM*	x	x
Clc1ccc(CN2CCCCCCC2)cc1	-7%	-7%	-1	7.1µM*	-2%	-5%
Cc1cccc(N2CCN(C(=O)Cn3c(-c4cccs4)cc4ccccc43)CC2)c1C	-1%	x	x	-9%[59 µM]	-11%	-5%
COc1ccc(NCc2cc3cc4c(cc3n(CC(=O)Nc3cc(C)ccc3C)c2=O)OCCO4)cc1	u	x	x	-25%[59 µM]	-13%	u
COc1c(C2=CC(=O)N(C)C2=O)c2c(n1C)C(=O)c1ccccc1C2=O	-12%	25µM*	-35*	x	14µM*	18µM*[quencher]
COC(=O)c1ccc2c(c1)NC(=O)CS2	-8%	-12%	0	40µM*	-3%	-1%
CC1Cc2ccccc2N1S(=O)(=O)c1cccc(C(=O)N2CCN(c3ncccn3)CC2)c1 (stereo not given)	10%	6%	1	-8%	-13%	-9%
Cc1cccc(C)c1NC(=S)NC(=O)c1ccc(Br)o1	-10%	6%	-1	40µM*	-5%	-12%
CC(C)c1cnc2c(c1SCC(=O)Nc1cccc([N+](=O)[O-])c1)c(=O)n(C)c(=O)n2C	-2%	x	x	u	-12%	u
COc1ccc2nc(C)c3c(c2c1)OC(C(C)(Cl)Br)C3 (stereo not given)	-1%	7%	-1	-7%	x	-7%
CCNC(=O)/C=C1\NC(C)(C)Cc2c1ccc1ccccc21	9%	14%	0	11µM*	-12%	-5%
CC1CCN(S(=O)(=O)c2ccc(C(=O)OC(C)C(=O)NC3CCCCC3C)cc2)CC1 (stereo not given)	x	6%	x	32µM*	x	x
CCCS(=O)(=O)N1CCN(Cc2ccc([N+](=O)[O-])cc2)CC1	-1%	u	1	2.2µM*	-3%	-5%
Cc1ccccc1Cn1c(CN2CCCC(C)C2)nc2c1c(=O)n(C)c(=O)n2C (stereo not given)	-5%	x	x	-2%[59 µM]	-4%	-16%
CC(C)CN(C(=O)CCc1ccccc1)c1c(N)n(CC(C)C)c(=O)[nH]c1=O	1%	5%	2	25%[59 µM]	0%	1%
S=c1[nH]nc(C2CCCCC2)n1/N=C/c1ccco1	-4%	-2%	2	1.4µM*	1%	2%
COc1ccc(CNC(=O)COC(=O)/C=C/c2cccc(Br)c2)cc1	-3%	23%	4	9%	-4%	-8%
